Laboratory results published in PubChem BioAssay (NCI).
The panel holds about 79,000 compounds, 15% with a hit somewhere; the sample as a whole holds those more often. Activity calls are given as the source filed them. Rule as the data show it: active = growth inhibition above about 70%; inactive = the rest.

Assays:
[1] = NCI Yeast Anticancer Drug Screen. Data for the wt1 strain (AID 149);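 also: 0% = growth of vehicle-treated wt1 cultures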; details: S. cerevisiae wt1 strain (SPY 50644) growth inhibition, hits give high values
How it was run: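 Compounds are added to wt1 yeast cultures. Growth is then measured. Inhibition is expressed relative to vehicle-treated controls.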

[2] = NCI Yeast Anticancer Drug Screen. Data for the rad50EPP+ strain (AID 151);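 also: 0% = growth of vehicle-treated control cultures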; details: S. cerevisiae rad50 mutant strain, hits give high values
How it was run: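 Measured: growth inhibition of rad50EPP+ yeast. Reference: vehicle-treated controls. Screen uses strains with defined genetic alterations in DNA damage repair or cell cycle control.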

[3] = NCI Yeast Anticancer Drug Screen. Data for the mgt1 strain (AID 153); details: S. cerevisiae mgt1 mutant growth inhibition, hits give high values
How it was run: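 Compounds were applied to mgt1 mutant yeast, and growth was then compared against vehicle-treated control cultures to give percent inhibition.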

[4] = NCI Yeast Anticancer Drug Screen. Data for the rad14 strain (AID 159);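 also: 0% = growth of vehicle-treated control cultures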; details: S. cerevisiae rad14 strain growth inhibition, hits give high values
How it was run: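 A mutant yeast strain defective in DNA damage repair is treated with compound; inhibition of its growth is scored against untreated, vehicle-exposed cultures.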

[5] = NCI Yeast Anticancer Drug Screen. Data for the CLN2oe strain (AID 163);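 also: 0% = growth of vehicle-only control cultures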; details: S. cerevisiae CLN2oe strain, hits give high values
How it was run: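 Cells of an engineered yeast line with disturbed cell-cycle regulation are treated with compound. Inhibition of growth is then calculated relative to the vehicle-treated reference.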

[6] = NCI Yeast Anticancer Drug Screen. Data for the wt2 strain (AID 169);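 also: 0% = growth of vehicle-treated yeast cultures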; details: S. cerevisiae wt2 strain growth inhibition, hits give high values
How it was run: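 Growth of compound-treated yeast is measured and expressed as inhibition relative to vehicle-only controls.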

[7] = NCI Yeast Anticancer Drug Screen. Data for the mlh1 strain (AID 171);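 also: 0% = growth of vehicle-treated control cultures of the same strain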; details: S. cerevisiae mlh1 strain growth inhibition, hits give high values
How it was run: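 Test agents were incubated with yeast bearing a defined DNA damage repair or cell cycle control alteration; values are growth inhibition normalised to vehicle-treated cultures.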

[8] = NCI Yeast Anticancer Drug Screen. Data for the sgs1 strain (AID 173);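 also: 0% = growth of vehicle-only control cultures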; details: S. cerevisiae sgs1 mutant, hits give high values
How it was run: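 Strain with an altered DNA repair or cell cycle pathway exposed to compound. Growth then measured. Value = inhibition versus vehicle control.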

[9] = NCI Yeast Anticancer Drug Screen. Data for the rad18 strain (AID 177); details: S. cerevisiae rad18 mutant growth inhibition, hits give high values
How it was run: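 DNA-repair-defective yeast; compound treatment; growth inhibition scored against vehicle.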

[10] = NCI Yeast Anticancer Drug Screen. Data for the rad52 strain (AID 147);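 also: 0% = growth of vehicle-treated control cultures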; details: S. cerevisiae rad52 mutant growth inhibition, hits give high values
How it was run: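 Growth of repair-deficient yeast cells was compared between compound-treated and vehicle-treated cultures to give percent inhibition.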

[11] = NCI Yeast Anticancer Drug Screen. Data for the rad50 strain (AID 155);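 also: 0% = growth of vehicle-only cultures of the same strain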; details: S. cerevisiae rad50 strain growth inhibition, hits give high values
How it was run: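 Inhibition values express reduced yeast growth in compound-treated cultures relative to vehicle-treated controls.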

[12] = NCI Yeast Anticancer Drug Screen. Data for the mec2-1 strain (AID 157); details: S. cerevisiae mec2-1 strain, hits give high values
How it was run: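 Compounds were applied to mec2-1 yeast cells. Their growth was then compared with that of vehicle-treated cultures to give growth inhibition.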

[13] = NCI Yeast Anticancer Drug Screen. Data for the sgs1 mgt1 strain (AID 161);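 also: 0% = growth of cultures given vehicle only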; details: S. cerevisiae sgs1 mgt1 strain, hits give high values
How it was run: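 This yeast growth screen uses a strain with defined DNA-repair lesions; compound-treated growth is compared with vehicle-treated growth.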

[14] = NCI Yeast Anticancer Drug Screen. Data for the cln2 rad14 strain (AID 165);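 also: 0% = growth equal to vehicle treated cultures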; details: S. cerevisiae cln2 rad14 strain, hits give high values
How it was run: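 Strain: cln2 rad14 yeast, altered in cell cycle control and DNA damage repair. Read-out: growth inhibition vs vehicle.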

[15] = NCI Yeast Anticancer Drug Screen. Data for the bub3 strain (AID 167); details: S. cerevisiae bub3 mutant strain, hits give high values
How it was run: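 Steps: expose the mutant yeast strain to compound; grow alongside vehicle-treated cultures; measure growth; express inhibition against the vehicle cultures.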

[16] = NCI Yeast Anticancer Drug Screen. Data for the mlh1 rad18 strain (AID 175); details: S. cerevisiae mlh1 rad18 strain growth inhibition, hits give high values
How it was run: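 A repair-deficient yeast strain is exposed to test compound, and growth is scored relative to vehicle-treated controls.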

[17] = at 5.0 µM (retest, dose inferred, filed as 0.5)
[18] = at 50.0 µM (retest, dose inferred, filed as 5.0)

Measured: growth inhibition

CC(=O)[O-].O=C([CH-]C(=O)c1ccccc1)c1ccccc1.O=C([CH-]C(=O)c1ccccc1)c1ccccc1.[Sm+3]
active: [1]; at 33.0 µM 98% | [1]; at 100.0 µM 97% | [2]; at 3.7 µM 70% | [2]; at 33.0 µM 70% | [2]; at 100.0 µM 79% | [3]; at 33.0 µM 98% | [3]; at 100.0 µM 98% | [4]; at 11.0 µM 97% | [4]; at 33.0 µM 99% | [4]; at 100.0 µM 98% | [5]; at 33.0 µM 97% | [5]; at 100.0 µM 97% | [6]; at 33.0 µM 98% | [6]; at 100.0 µM 98% | [7]; at 11.0 µM 70% | [7]; at 33.0 µM 98% | [7]; at 100.0 µM 99% | [8]; at 33.0 µM 97% | [8]; at 100.0 µM 97% | [9]; at 33.0 µM 98% | [9]; at 100.0 µM 97%
inactive: [1]; at 1.2 µM 4% | [1]; at 3.7 µM 4% | [1]; at 11.0 µM 25% | [2]; at 1.2 µM 35% | [2]; at 11.0 µM 52% | [3]; at 1.2 µM 0% | [3]; at 3.7 µM 6% | [3]; at 11.0 µM 50% | [4]; at 1.2 µM 6% | [4]; at 3.7 µM 7% | [5]; at 1.2 µM -3% | [5]; at 3.7 µM 6% | [5]; at 11.0 µM 45% | [6]; at 1.2 µM 1% | [6]; at 3.7 µM 8% | [6]; at 11.0 µM 65% | [7]; at 1.2 µM 3% | [7]; at 3.7 µM 8% | [8]; at 1.2 µM 2% | [8]; at 3.7 µM 7% | [8]; at 11.0 µM 59% | [9]; at 1.2 µM 5% | [9]; at 3.7 µM 12% | [9]; at 11.0 µM 43%

CNc1nc(C)nc2c1cnn2-c1ccc([N+](=O)[O-])cc1
inactive: [10]; at 1.2 µM -1% | [10]; at 3.7 µM -6% | [10]; at 11.0 µM 10% | [10]; at 33.0 µM 26% | [10]; at 100.0 µM 41% | [2]; at 1.2 µM 11% | [2]; at 3.7 µM 17% | [2]; at 11.0 µM 42% | [2]; at 33.0 µM 63% | [2]; at 100.0 µM 69% | [11]; at 1.2 µM -2% | [11]; at 3.7 µM -5% | [11]; [17] 1% | [11]; at 11.0 µM 16% | [11]; at 33.0 µM 68% | [12]; at 1.2 µM 0% | [12]; at 3.7 µM 0% | [12]; [17] -2% | [12]; at 11.0 µM 2% | [12]; at 33.0 µM -1% | [12]; [18] 31% | [12]; at 50.0 µM -1.35% | [12]; at 100.0 µM -2% | [4]; at 1.2 µM 11% | [4]; at 3.7 µM 2% | [4]; at 11.0 µM 22% | [4]; at 33.0 µM 24% | [4]; at 100.0 µM 25% | [13]; [17] 2% | [13]; at 50.0 µM 69.7% | [5]; at 1.2 µM -6% | [5]; at 3.7 µM -5% | [5]; at 11.0 µM -5% | [5]; at 33.0 µM -6% | [5]; at 100.0 µM -8% | [14]; [17] -4% | [14]; [18] 30% | [14]; at 50.0 µM 2% | [15]; at 1.2 µM -5% | [15]; at 3.7 µM -2% | [15]; [17] -2% | [15]; at 11.0 µM -12% | [15]; at 33.0 µM -12% | [15]; [18] 2% | [15]; at 50.0 µM -13.3% | [15]; at 100.0 µM -14% | [6]; at 1.2 µM -4% | [6]; at 3.7 µM 9% | [6]; at 11.0 µM 13% | [6]; at 33.0 µM 24% | [6]; at 100.0 µM 16% | [7]; at 1.2 µM -5% | [7]; at 3.7 µM -1% | [7]; at 11.0 µM 0% | [7]; at 33.0 µM -1% | [7]; at 100.0 µM -1% | [8]; at 1.2 µM 5% | [8]; at 3.7 µM 4% | [8]; at 11.0 µM 44% | [8]; at 33.0 µM 69% | [16]; [17] -8% | [16]; at 50.0 µM 57.5% | [9]; at 1.2 µM -1% | [9]; at 3.7 µM 16% | [9]; at 11.0 µM 49%
active: [11]; [18] 76% | [11]; at 50.0 µM 79.2% | [11]; at 100.0 µM 88% | [13]; [18] 83% | [8]; at 100.0 µM 80% | [16]; [18] 91% | [9]; at 33.0 µM 89% | [9]; at 100.0 µM 92%

O=Cc1coc2ccccc2c1=O
active: [2]; at 100.0 µM 91% | [12]; [18] 70% | [4]; at 100.0 µM 95% | [13]; [18] 98% | [13]; at 50.0 µM 89.7% | [14]; at 50.0 µM 75.2% | [15]; [18] 87% | [15]; at 50.0 µM 88.8% | [6]; at 100.0 µM 99%
inactive: [1]; at 1.2 µM 10% | [1]; at 3.7 µM 19% | [1]; at 11.0 µM 18% | [1]; at 33.0 µM 22% | [1]; at 100.0 µM 42% | [2]; at 1.2 µM 2% | [2]; at 3.7 µM 11% | [2]; at 11.0 µM 28% | [2]; at 33.0 µM 66% | [11]; at 1.2 µM -23% | [11]; at 3.7 µM 10% | [11]; [17] 12% | [11]; at 11.0 µM 17% | [11]; at 33.0 µM 24% | [11]; [18] 26% | [11]; at 50.0 µM 20.4% | [11]; at 100.0 µM 57% | [12]; at 1.2 µM -7% | [12]; at 3.7 µM 12% | [12]; [17] -15% | [12]; at 11.0 µM 18% | [12]; at 33.0 µM 18% | [12]; at 50.0 µM 35.2% | [12]; at 100.0 µM 65% | [4]; at 1.2 µM -16% | [4]; at 3.7 µM -7% | [4]; at 11.0 µM 8% | [4]; at 33.0 µM 16% | [13]; [17] 9% | [5]; at 1.2 µM -1% | [5]; at 3.7 µM 25% | [5]; at 11.0 µM 27% | [5]; at 33.0 µM 2% | [5]; at 100.0 µM 40% | [14]; [17] 6% | [14]; [18] 19% | [15]; at 1.2 µM 5% | [15]; at 3.7 µM 13% | [15]; [17] 2% | [15]; at 11.0 µM 8% | [15]; at 33.0 µM 15% | [15]; at 100.0 µM 51% | [6]; at 1.2 µM -17% | [6]; at 3.7 µM -11% | [6]; at 11.0 µM 3% | [6]; at 33.0 µM 12% | [7]; at 1.2 µM 1% | [7]; at 3.7 µM 5% | [7]; at 11.0 µM 24% | [7]; at 33.0 µM 30% | [7]; at 100.0 µM 61% | [8]; at 1.2 µM 0% | [8]; at 3.7 µM 14% | [8]; at 11.0 µM 23% | [8]; at 33.0 µM 32% | [8]; at 100.0 µM 60% | [16]; [17] -1% | [16]; [18] 16% | [16]; at 50.0 µM 62.4% | [9]; at 1.2 µM 5% | [9]; at 3.7 µM 19% | [9]; at 11.0 µM 18% | [9]; at 33.0 µM 20% | [9]; at 100.0 µM 67%
